ATXN2 expr inh = reduces ATXN2 reporter expression in HEK-293 cells; 0.72% of 360,000 active; HEK-293 ATXN2-luciferase reporter, luminescence, 24 h; Potency, µM (top dose mostly 57 µM), without a hit: at the top dose activity change, negative = inhibition, most hits filed as inhibitors; note: % is set by controls: 0 for no effect and ±100 for the full control effect; nearly all actives have a fitted effect of over 55% in size
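ATXN2-luciferase reporter cells (luciferase flanked by upstream and downstream ATXN2 gene portions) were treated 24 h at 37 °C with compounds at up to 57 uM. SteadyGlo luminescence gave expression; GF-AFC fluorescence gave viability.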
ATXN viability = cell viability loss in ATXN counter-screen. S2 cells (HEK-293 line with an ATXN2-luciferase reporter) viability, CellTiter-Fluor protease fluorescence, 24 h. AID 651635. 0.49% of 400,000 active. Potency, µM (highest dose often 56.7 µM), actives largely listed as cytotoxic; note: nearly all actives have a fitted effect of over 40% in size
HT1080NT lethal = kills 2HG-producing HT-1080-NT fibrosarcoma cells; HT-1080-NT fibrosarcoma viability, CellTiter-Glo ATP luminescence, 48 h; Potency, µM (top dose mostly 46.1 µM), for the others: at the top dose activity, negative = less viability, most hits filed as cytotoxic; 1.6% of 360,000 active;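 note: NT is the 2HG producing partner of a matched IDH1 knockdown line; 0% = DMSO-treated cells and -100% = media-only wells without cells; nearly all actives have a fitted effect of over 55% in size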
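Toxicity toward the 2HG-producing NT line was scored as %Activity, normalised to DMSO and no-cell wells, from CellTiter-Glo luminescence after 48 hours' treatment.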
HT1080 IDH1KD tx = toxicity to HT-1080 IDH1 knockdown cells (counter line). HT-1080 IDH1 knockdown viability, ATP luminescence, 48 h. 2% of 360,000 active. Potency, µM (titrated, usually from 46.1 µM), without a hit: at the highest dose activity, negative = toxicity, actives largely listed as cytotoxic. AID 686971;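 note: 0% = DMSO wells and -100% = cell-free medium wells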
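In this qHTS, HT-1080 cells depleted of IDH1 are exposed for 48 h at 37 °C to compound titrations. Toxicity is scored from CellTiter-Glo luminescence, with DMSO as full viability and medium alone as none.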
KB-V1 MDR tox = KB-V1 MDR subline cytotoxicity; 3.4% of 400,000 active; Potency, µM (titrated, usually from 46.1 µM), actives largely listed as cytotoxic; KB-V1 MDR cells viability, CellTiter-Glo, 72 h; note: % is set by controls: 0 for no effect and ±100 for the full control effect; nearly all actives have a fitted effect of over 60% in size
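qHTS viability screen in drug-selected KB-V1 MDR cells: 72 h compound treatment at 37 degrees C, ATP luminescence end point.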
KB-3-1 cytotox = kills parental KB-3-1 adenocarcinoma cells. KB-3-1 viability, CellTiter-Glo ATP luminescence, 72 h. Potency, µM (highest dose often 46.1 µM), hits mostly cytotoxic. 1.4% of 400,000 active; note: % is set by controls: 0 for no effect and ±100 for the full control effect; nearly all actives have a fitted effect of over 60% in size
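72 h, 37 °C compound treatment of KB-3-1 parental cells; CellTiter-Glo added, 10 min, luminescence read. Data corrected against DMSO-only plates and normalized before curve fitting.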
An asterisk follows results filed as active; i = inactive; ? = inconclusive; nt = no result shown; ! = not confirmed by another sample; [ ] = dose if it differs, or a comment. This is a sample that favours compounds with a hit; in the whole collection about 6.2% have one here. Calls come from the whole dose curve; as a rule, active = well fitted curve in the direction sought with a large enough effect; inconclusive = small, poorly fitted or top-dose-only effect, or another doubt; inactive = no such curve, though single readings can be large; an effect the other way counts as inactive or inconclusive. Potency is the fitted concentration of half-maximal effect.

SMILES	ATXN2 expr inh	ATXN viability	HT1080NT lethal	HT1080 IDH1KD tx	KB-V1 MDR tox	KB-3-1 cytotox
CCOC(=O)c1ccc(NC(=O)CN2C(=O)COc3ccc(Cl)cc32)cc1	-1%	i	nt	nt	?	i
CN(Cc1cccc(F)c1)C(=O)c1cccc(S(=O)(=O)N2CCN(Cc3ccccc3)CC2)c1	-10%	i	-1%	-5%	?	?
Cc1nc2nc(SCC(=O)NCc3ccccc3Cl)nn2c(C)c1Cc1ccccc1	-12%	?	nt	nt	i	i
CS(=O)(=O)Nc1cccc(C2=NN(S(C)(=O)=O)C(c3ccc4c(c3)OCO4)C2)c1 (stereo not given)	22%	i	?	?	i	15µM*
Cc1nn(CC(=O)NCc2ccccc2Cl)c(=O)c2cccn12	23%	i	nt	nt	i	i
CCC1(C)NC(c2ccc3c(c2)OCO3)=CC(c2ccccc2O)N1 (stereo not given)	nt	nt	nt	nt	i	?
Cc1ccc(-c2cn(-c3ccccc3)c3[n+]2CCCS3)cc1	?	i	?	?	i	1.8µM*!
CC1=C([N+](=O)[O-])C(c2ccccc2)C2=C(N1)c1ccccc1C2=O (stereo not given)	?	i	?	?	4.6µM*	0.82µM*
Cc1ccccc1-n1cc(C(=O)c2cc(Cl)ccc2O)cc(C#N)c1=O	-7%	i	0%	-1%	15µM*	?
COc1ccc(Cc2nc3ccc(C(=O)NCCCN4CCN(C)CC4)cc3o2)cc1	nt	nt	nt	nt	i	i
O=C(NCc1ccccc1F)C1CCN(c2nn3cc(-c4ccc(F)cc4)nc3s2)CC1	nt	nt	nt	nt	i	i
COc1ccc(CNC(=O)CC2N=C3c4ccccc4N=C(SCC(=O)Nc4ccc(C(C)C)cc4)N3C2=O)cc1 (stereo not given)	nt	nt	nt	nt	i	i
COc1ccc(CN(C(=O)c2oc3ccccc3c2C)C2CCS(=O)(=O)C2)cc1OC (stereo not given)	3%	i	-10%	-17%	i	i
COc1ccc(CN2COc3ccc4c(-c5ccccc5)cc(=O)oc4c3C2)cc1	0%	?	nt	nt	i	i
C/C(=N\NC(=O)c1cc(C)nc2ccccc12)c1ccncc1	-6%	i	?	7.3µM*	?	?
CCn1cc(C(=O)NCc2ccco2)c(=O)c2cc(S(=O)(=O)N3CCCCCC3)ccc21	-19%	i	15µM*	?	i	21µM*
O=C(CS(=O)(=O)c1ccccc1)Nc1ncc([N+](=O)[O-])s1	-13%	?	11%	14%	i	i
Cc1ccc(O)c(-c2n[nH]c3c2C(c2ccccc2F)N(Cc2ccco2)C3=O)c1 (stereo not given)	?	nt	nt	nt	?	i
CCCCOc1ccc(S(=O)(=O)Nc2cccnc2)cc1	-17%	i	?	-16%	5.8µM*	26µM*
CC1CCN(CCCCOc2ccc([N+](=O)[O-])cc2)CC1	-20%	i	0%	9%	i	i
Oc1ccc(Br)cc1-c1nc2cnccn2c1NC1CCCCC1	-26%	i	?	-18%	i	i
O=C(Oc1ccc(C(=S)N2CCOCC2)cc1Cl)c1ccccc1F	nt	i	-1%	0%	i	i
CCC/C(O)=C1\C(=O)CC(C)(C)CC1=Nc1ccc(OC)cc1OC	-29%	i	?	7.3µM*	?	?
CCN(CC)c1ccc(/C=N/NC(=O)c2cnccn2)cc1	22%[11.3 µM]	i	5.2µM*	3.7µM*	i	?
C=CCn1c(=S)[nH]c2sc3c(c2c1=O)CCC3	-9%	i	7.1µM*	?	i	i
CC1(C)Cc2c(c(-c3ccco3)nc3sc4c(NCCN5CCOCC5)ncnc4c23)CO1	?	i	23µM*	16µM*	i	i
COc1ccc2c(c1)c(=O)c(S(=O)(=O)c1ccc(C)c(C)c1)cn2CC(=O)Nc1ccccc1	6%	i	nt	nt	i	i
O=C(COc1ccccc1C(=O)Nc1ccccc1)NCCCCc1ccccc1	nt	nt	-11%	-24%	nt	nt
CCCn1nnc(NC(=O)c2cc(Br)cc(Br)c2OC)n1	-13%	i	8%	8%	16µM*	i

Screens: PubChem BioAssay, National Center for Advancing Translational Sciences (NCATS)
